Reference: the supplement of paper PMC11732987, “Enantioselective OTUD7B fragment discovery through chemoproteomics screening and high-throughput optimisation” (Communications Chemistry, 2025)

target: USP14 (UniProt P54578); assay: log2 ratio of Biotin-Ahx-Ub-VS probe labelling (fragment/DMSO); higher = less target engagement (more negative = stronger competition), active = hit call of the paper (q ≤ 0.05, log2 ratio ≤ -1); conditions: compound concentration: 200 uM; treatment time: 3 h
Method: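 Competitive ABPP in HEK293T cell lysate. Lysates were treated with each chloroacetamide fragment at 200 µM for 3 h, then with Biotin-Ahx-Ub-VS (0.5 µM, 1 h), NeutrAvidin-enriched and analysed by diaPASEF LC-MS/MS. Protein LFQ was median-normalised; average log2 ratio is fragment/DMSO from an unpaired t-test (n=3 treated, n=44 DMSO). Hits: q ≤ 0.05, log2 ratio ≤ -1, unique peptides ≥ 2.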

Chain of USP14 (P54578 whole entry, the tested form may be a part): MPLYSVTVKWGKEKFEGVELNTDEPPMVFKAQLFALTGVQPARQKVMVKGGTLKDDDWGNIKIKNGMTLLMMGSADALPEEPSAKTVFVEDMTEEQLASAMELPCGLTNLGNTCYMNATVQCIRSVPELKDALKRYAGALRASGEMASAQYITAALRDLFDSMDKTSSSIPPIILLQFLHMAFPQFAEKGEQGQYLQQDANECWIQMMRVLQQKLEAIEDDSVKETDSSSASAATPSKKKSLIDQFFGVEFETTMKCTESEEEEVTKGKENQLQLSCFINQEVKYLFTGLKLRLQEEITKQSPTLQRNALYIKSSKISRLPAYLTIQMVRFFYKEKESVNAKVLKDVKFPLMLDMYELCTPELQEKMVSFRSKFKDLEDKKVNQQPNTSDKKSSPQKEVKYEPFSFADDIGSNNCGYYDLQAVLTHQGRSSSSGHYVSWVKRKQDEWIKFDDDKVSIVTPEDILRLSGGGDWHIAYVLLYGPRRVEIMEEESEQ

log2 ratio of Biotin-Ahx-Ub-VS probe labelling, active:
Cc1conc1C1CN(C(=O)CCl)C1 -1.12
O=C(CCl)N1CCc2[nH]c3ccccc3c2C1 -1.05
O=C(CCl)Nc1cc(Cl)ccc1-n1cncn1 -1.09

log2 ratio of Biotin-Ahx-Ub-VS probe labelling, inactive:
O=C(CCl)NC1CCC2(CC1)OCCO2 -0.308
O=C(CCl)NCc1ccc(N2CCOCC2)nc1 -0.262
COc1ccc(-c2csc(NC(=O)CCl)n2)cc1 -0.0511
O=C(CCl)N[C@H]1CCS(=O)(=O)c2ccccc21 -0.0969
Cc1n[nH]c2c1CN(C(=O)CCl)CC2 -0.903
N#Cc1ccc(Cl)cc1NC(=O)CCl -0.283
O=C(CCl)N1CCc2nc[nH]c2C1c1ccc(Cl)cc1 (stereo not given) -0.69
O=C(CCl)Nc1cccc2ncccc12 0.338
COc1cccc(CN(C)C(=O)CCl)c1 -0.252
O=C(CCl)NC1CCOc2ccccc21 (stereo not given) -0.937
Cc1ccccc1CN(C)C(=O)CCl -0.81
O=C(CCl)N1CCC(C(=O)N2CCCCCC2)CC1 -0.204
O=C(CCl)NCc1ccc2c(c1)OCO2 0.052
CCCn1nccc1NC(=O)CCl -0.663
Cc1ccc(N2CCC(NC(=O)CCl)C2=O)cc1 (stereo not given) -0.0106
O=C(CCl)N1CCC(c2nc3ccccc3o2)CC1 -0.483
Cl.O=C(CCl)NC1(c2ncccn2)CCC1 0.108
O=C(CCl)N1CCC(C(=O)N2CCCC2)CC1 -0.0629
O=C(CCl)N1CCC(C(O)c2ccc(F)cc2)CC1 (stereo not given) -0.0836
CC(O)CC1CCN(C(=O)CCl)CC1 (stereo not given) -0.442
CCC(NC(=O)CCl)c1ccc(Cl)cc1 (stereo not given) -0.332
Cl.O=C(CN1CCN(C(=O)CCl)CC1)Nc1ccc(F)cc1 -0.0648
Cc1noc(C)c1CNC(=O)CCl -0.561
Cl.O=C(CCl)N1CCC(n2nc3ccccc3n2)CC1 -0.545
O=C(CCl)N1CCCC2CCCCC21 (stereo not given) -0.25
O=C(CCl)NC1CCCCNC1=O (stereo not given) -0.476
Cc1cc(NC(=O)CCl)n(-c2ccccc2)n1 0.0764
NC(=O)C(Cc1ccccc1)NC(=O)CCl (stereo not given) -0.156
CC1CCc2onc(CNC(=O)CCl)c2C1 (stereo not given) 0.328
CN(CCc1ncc(Br)cn1)C(=O)CCl.Cl -0.0202
Cc1cc(Cl)ccc1NC(=O)CCl -0.0914
Cl.O=C(CCl)NCCc1ncc(F)cc1F -0.31
O=C(CCl)Nc1cccc(NC(=O)c2ccccc2)c1 0.235
O=C(CCl)N1CCC(c2ccn[nH]2)C1 (stereo not given) -0.0963
Cc1cccc(N2CCC(NC(=O)CCl)C2=O)c1 (stereo not given) -0.345
O=C(CCl)Nc1ccccc1C(F)(F)F -0.46
CS(=O)(=O)c1ccc(CNC(=O)CCl)cc1 -0.204
